Experimental findings from PubChem BioAssay (NCATS) are described below.

The nature of experiment [1]: Quantitative High-Throughput drug screen in 47 multiple myeloma cell lines against the NCATS MIPE library collection: L363_DSMZ cell viability assay (AID 1918984). Also: nearly all actives have a fitted effect of over 40% in size. Also: potency is read from the fitted curve at half-maximal effect. The conditions noted are these: L363 myeloma viability, CellTiter-Glo ATP luminescence, 48 h; viability (% of control): at 45.8 µM (top of the series). The method in brief: (§1)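 ATP-based CellTiter-Glo luminescence after 48 h drug exposure (37 °C, 5% CO2) of 500 myeloma cells per well. DMSO-only wells set 100% viability, media-only wells 0%; MIPE 4.0 library added by pin tool.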
On the technique in general: In ATP-based viability assays light output follows the ATP content of the culture.

The nature of experiment [2]: Quantitative High-Throughput drug screen in 47 multiple myeloma cell lines against the NCATS MIPE library collection: KMS34_JCRB cell viability assay (AID 1918985). Also: nearly all actives have a fitted effect of over 40% in size. In a few lines: as §1
A short description of experiment [3]: Quantitative High-Throughput drug screen in 47 multiple myeloma cell lines against the NCATS MIPE library collection: OCIMY5_PLB cell viability assay (AID 1918988). Also: nearly all actives have a fitted effect of over 65% in size. Also: potency is read from the fitted curve at half-maximal effect. In a few lines:
as §1

Experiment [4] can be described thus: Quantitative High-Throughput drug screen in 47 multiple myeloma cell lines against the NCATS MIPE library collection: OPM1_PLB cell viability assay (AID 1918989). Also: nearly all actives have a fitted effect of over 40% in size. Also: potency is read from the fitted curve at half-maximal effect. The method in brief:
as §1

Experiment [5] in a line: Quantitative High-Throughput drug screen in 47 multiple myeloma cell lines against the NCATS MIPE library collection: SKMM1_PLB cell viability assay (AID 1919863). Also: nearly all actives have a fitted effect of over 35% in size. Also: potency is read from the fitted curve at half-maximal effect. The following applies: SKMM1 myeloma viability, CellTiter-Glo ATP, 48 h; viability: active compounds read low. The method in brief: as §1
The nature of experiment [6]: Quantitative High-Throughput drug screen in 47 multiple myeloma cell lines against the NCATS MIPE library collection: U266_ATCC cell viability assay (AID 1919864). Also: nearly all actives have a fitted effect of over 35% in size. Also: potency is read from the fitted curve at half-maximal effect. In a few lines:
as §1

A short description of experiment [7]: Quantitative High-Throughput drug screen in 47 multiple myeloma cell lines against the NCATS MIPE library collection: XG6_PLB cell viability assay (AID 1919865). Also: nearly all actives have a fitted effect of over 40% in size. Also: potency is read from the fitted curve at half-maximal effect. In a few lines:
as §1

Experiment [8] is described as follows: Quantitative High-Throughput drug screen in 47 multiple myeloma cell lines against the NCATS MIPE library collection: PE2_PLB cell viability assay (AID 1919869). Also: nearly all actives have a fitted effect of over 35% in size. Also: potency is read from the fitted curve at half-maximal effect. In a few lines: as §1
The nature of experiment [9]: Quantitative High-Throughput drug screen in 47 multiple myeloma cell lines against the NCATS MIPE library collection: PCM6_Riken cell viability assay (AID 1919870). Also: nearly all actives have a fitted effect of over 30% in size. Also: potency is read from the fitted curve at half-maximal effect. In a few lines:
as §1

The nature of experiment [10]: Quantitative High-Throughput drug screen in 47 multiple myeloma cell lines against the NCATS MIPE library collection: RPMI8226_ATCC cell viability assay (AID 1919871). Also: nearly all actives have a fitted effect of over 30% in size. Also: potency is read from the fitted curve at half-maximal effect. The method in brief: as §1
Experiment [11] is described as follows: Quantitative High-Throughput drug screen in 47 multiple myeloma cell lines against the NCATS MIPE library collection: OPM2_DSMZ cell viability assay (AID 1919872). Also: nearly all actives have a fitted effect of over 30% in size. Also: potency is read from the fitted curve at half-maximal effect. The method in brief: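 Relative luminescence from CellTiter-Glo served as the viability signal, referenced to DMSO-treated (100%) and cell-free medium (0%) controls. Treatment lasted 48 hours at 37C with 500 cells per well.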

Experiment [12] can be described thus: Quantitative High-Throughput drug screen in 47 multiple myeloma cell lines against the NCATS MIPE library collection: KMS11_JCRBsus cell viability assay (AID 1919873). Also: nearly all actives have a fitted effect of over 50% in size. Also: potency is read from the fitted curve at half-maximal effect. In a few lines: as §1
Experiment [13] is described as follows: Quantitative High-Throughput drug screen in 47 multiple myeloma cell lines against the NCATS MIPE library collection: KMS28BM_JCRB cell viability assay (AID 1919874). Also: nearly all actives have a fitted effect of over 35% in size. Also: potency is read from the fitted curve at half-maximal effect. In a few lines: as §1
Experiment [14] in a line: Quantitative High-Throughput drug screen in 47 multiple myeloma cell lines against the NCATS MIPE library collection: XG1_PLB cell viability assay (AID 1919866). Also: nearly all actives have a fitted effect of over 35% in size. Also: potency is read from the fitted curve at half-maximal effect. In a few lines: as §1
Experiment [15] can be described thus: Quantitative High-Throughput drug screen in 47 multiple myeloma cell lines against the NCATS MIPE library collection: VP6_DJ cell viability assay (AID 1919867). Also: nearly all actives have a fitted effect of over 40% in size. Also: potency is read from the fitted curve at half-maximal effect. In a few lines:
as §1

Experiment [16] is described as follows: Quantitative High-Throughput drug screen in 47 multiple myeloma cell lines against the NCATS MIPE library collection: OCIMY7_PLB cell viability assay (AID 1918987). Also: potency is read from the fitted curve at half-maximal effect; nearly all actives have a fitted effect of over 65% in size. The conditions noted are these: OCI-MY7 myeloma viability, CellTiter-Glo ATP, 48 h; viability (% of DMSO): at 45.8 µM (top of the series). In a few lines:
as §1

Experiment [17] is described as follows: Quantitative High-Throughput drug screen in 47 multiple myeloma cell lines against the NCATS MIPE library collection: UTMC2_PLB cell viability assay (AID 1919868). Also: nearly all actives have a fitted effect of over 55% in size. Also: potency is read from the fitted curve at half-maximal effect. The following applies: CellTiter-Glo ATP luminescence, 48 h; viability (% of DMSO control): at 45.8 µM (top of the series). In a few lines:
as §1

Broadly, the viability is a read-out of living cells in per cent, often relative to untreated cells.

Molecules are shown by their SMILES. Inconclusive results are not listed. Values without a mark were called inactive. The source made the active and inactive calls. Calls follow the shape of the dose curve; as a rule, active = well fitted cell-killing curve with a large enough effect; inconclusive = small, poorly fitted or top-dose-only effect, or effect the other way; inactive = no such curve, though single readings can be large or run the other way.

Consider `CC(NCCc1ccc(O)cc1)C(O)c1ccc(O)cc1` (centres undefined), for which the Potency entry in [1], in experiment [2], in experiment [4], in experiment [6], in [7] and in experiment [8] was “inactive” each time. Also, the Potency result in [9], in experiment [10], in [11], in experiment [12] and in [13] was “inactive” each time. Further, the Potency in experiment [3] was 0.132 µM (active). Also, the viability in experiment [5] was 131%.

`CC(C)(OCc1nn(Cc2ccccc2)c2ccccc12)C(=O)O`: the Potency entry in experiment [2], in experiment [8], in experiment [9], in [10], in [11] and in experiment [12] was “inactive” in each case.

With `COc1cc(N2CCN(C)CC2)ccc1Nc1nc(N)c(C(=O)c2c(Cl)cccc2Cl)s1`, the Potency in experiment [1] is 20.9 µM (active); in experiment [3], 18.7 µM (active); in experiment [4], 20.9 µM (active); in experiment [6], 18.7 µM (active); in [14], 23.5 µM (active); in experiment [12] it was 18.7 µM (active). Moreover, the Potency result in experiment [10] is “inactive”.

Take `O=C(Nc1ccccc1)Nc1ccc(-c2ccc(C(=O)[C@H]3CCC[C@H]3C(=O)O)cc2)cc1`: the Potency entry in experiment [2], in experiment [4], in experiment [15], in experiment [8], in experiment [10] and in experiment [11] was “inactive” in each case. For the same compound, the Potency entry in experiment [12] and in experiment [13] was “inactive” each time. For the same compound, the values for the Potency in [3], in [7] and in experiment [14] were 20.9 µM (active), 4.69 µM (active) and 2.96 µM (active), respectively. For the same compound, the viability in [5] is 114%.

In the case of `CC(C)n1c(C=C[C@H](O)C[C@H](O)CC(=O)O)c(-c2ccc(F)cc2)c2ccccc21`, the Potency in experiment [1] is 4.18 µM (active); in experiment [16], 4.18 µM (active); in experiment [4], 5.26 µM (active); in experiment [5] it was 16.6 µM (active); in [6] it was 4.18 µM (active); in experiment [7], 16.6 µM (active). Further, the Potency is 4.69 µM (active) in [14]; 16.6 µM (active) in experiment [15]; 14.8 µM (active) in experiment [8]; 18.7 µM (active) in experiment [10]; 8.33 µM (active) in experiment [12].

As for `C[C@@H]1CCO[C@H]2Cn3cc(C(=O)NCc4ccc(F)cc4F)c(=O)c(O)c3C(=O)N12`, in [1], the viability (% of control) is 92.8% (active). The Potency in [3] is 20.9 µM (active); in experiment [5], 26.4 µM (active); in experiment [14] it was 26.4 µM (active); in experiment [9], 23.5 µM (active); in experiment [12], 18.7 µM (active); in [13], 16.6 µM (active). The Potency entry in experiment [11] is “inactive”.

As for `N#CC(c1ccc(Cl)cc1)c1c(Cl)cc(-n2ncc(=O)[nH]c2=O)cc1Cl` (centres undefined), the Potency was 16.6 µM (active) in experiment [1]; 4.69 µM (active) in [16]; 5.9 µM (active) in experiment [4]; 14.8 µM (active) in experiment [7]; 18.7 µM (active) in experiment [14]; 18.7 µM (active) in experiment [8]. The Potency in experiment [9] was 23.5 µM (active). For the same compound, the Potency result in experiment [11] and in [13] was “inactive” each time.

In the case of `Cc1cn([C@@H]2C[C@@H](O)[C@H](CO)O2)c(=O)[nH]c1=O`, the Potency result in [1], in experiment [3], in experiment [7], in experiment [14], in experiment [15] and in experiment [17] was “inactive” throughout. In addition, the Potency result in [8], in experiment [9], in [10], in [11] and in experiment [12] was “inactive” each time. In experiment [5], the viability was 137%.

With `COc1ccc2ccc(=O)oc2c1CC=C(C)C`, the Potency in experiment [1] is 10.5 µM (active); in experiment [3] it was 8.33 µM (active); in experiment [6], 13.2 µM (active). For the same compound, the Potency result in [4], in experiment [8] and in [9] was “inactive” in each case.

Consider `CCOC(=O)N1CCN([N+]([O-])=NOc2cc(ON=[N+]([O-])N3CCN(C(=O)OCC)CC3)c([N+](=O)[O-])cc2[N+](=O)[O-])CC1`, for which the Potency was 2.96 µM (active) in experiment [16]; 2.35 µM (active) in experiment [3]; 5.9 µM (active) in [4]; 4.69 µM (active) in experiment [5]; 7.43 µM (active) in [6]; 4.69 µM (active) in [7]. For the same compound, the Potency was 4.18 µM (active) in [14]; 6.62 µM (active) in experiment [15]; 8.33 µM (active) in [17]; 2.96 µM (active) in [8]; 6.62 µM (active) in experiment [9]; 9.35 µM (active) in [10]. The Potency was 18.7 µM (active) in [11] and 5.9 µM (active) in experiment [12].

In the case of `CNC(=O)c1ccc2c(C(=Nc3cccc(CN(C)C)c3)c3ccccc3)c(O)[nH]c2c1`, the Potency in experiment [1] is 4.18 µM (active); in experiment [16] it was 5.9 µM (active); in experiment [4], 18.7 µM (active); in [7] it was 16.6 µM (active); in experiment [14] it was 14.8 µM (active); in experiment [15] it was 16.6 µM (active). Besides, the Potency in [17] is 16.6 µM (active); in experiment [8], 18.7 µM (active); in experiment [9], 16.6 µM (active); in experiment [10] it was 13.2 µM (active). Besides, the Potency entry in experiment [11] was “inactive”.

`Cc1ccc(C(=O)N(CCCN)[C@@H](c2nc3cc(Cl)ccc3c(=O)n2Cc2ccccc2)C(C)C)cc1`: the Potency entry in experiment [2], in experiment [11] and in [12] was “inactive” in each case. In addition, the Potency in experiment [5] is 23.5 µM (active); in [6], 26.4 µM (active); in [9] it was 5.26 µM (active).

Consider `CCNC(=O)Nc1ccc(Oc2ncnc(N)c2C=NOC)cc1Cl`, for which the Potency was 2.64 µM (active) in experiment [16]; 14.8 µM (active) in experiment [3]; 11.8 µM (active) in experiment [5]; 4.18 µM (active) in [7]; 2.96 µM (active) in experiment [14]; 3.72 µM (active) in experiment [15]. Also, the figures for the Potency in experiment [10] and in experiment [12] were 18.7 µM (active) and 9.35 µM (active), respectively. Besides, the Potency result in experiment [4] was “inactive”.

Regarding `Cc1cc2c(cc1C1(c3ccc(C(=O)O)cn3)CC1)C(C)(C)CCC2(C)C`, the Potency result in [1], in experiment [6] and in experiment [12] was “inactive” throughout. The Potency was 26.4 µM (active) in experiment [8] and 0.0118 µM (active) in [10].

As for `NC(=O)c1nnn(Cc2cc(Cl)c(C(=O)c3ccc(Cl)cc3)c(Cl)c2)c1N`, the Potency result in experiment [1] is “inactive”. Also, the Potency in experiment [3] is 26.4 µM (active); in [4], 16.6 µM (active); in experiment [6], 16.6 µM (active); in experiment [7], 18.7 µM (active); in experiment [14], 20.9 µM (active); in [15], 20.9 µM (active). For the same compound, the Potency in [8] is 23.5 µM (active); in experiment [10] it was 14.8 µM (active); in experiment [12] it was 16.6 µM (active).
